Screens: PubChem BioAssay, National Center for Advancing Translational Sciences (NCATS)
Sampled rows, rich in hits. Any-hit rate of the full collection: about 8.9%.
IMPase inh: qHTS Assay for Identifying the Cell-Membrane Permeable IMPase Inhibitors; CHO-M1 cells, IP1 accumulation, HTRF TR-FRET ratio; AID 901, 2007; Inositol monophosphatase 1 (Rattus norvegicus), P97697; 120,000 tested, under 10 active; inhibition (IP1 accumulation), % at 46.1 µM; active means well fitted curve in the direction sought with a large enough effect in the signal ratio, not every such curve was filed as active; inconclusive means small, poorly fitted or top-dose-only effect, or a change in a side signal; inactive means no such curve, though single readings can be large or run the other way; the % refers to the signal ratio;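 further: cells stimulated with carbachol in lithium chloride buffer; plate controls were DMSO basal wells for no effect and reference inhibitor wells for full effect; higher means more IMPase inhibition seen as more IP1 and lower FRET ratio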
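Seeded CHO-M1 cells were dosed with compound at up to 46 uM, stimulated with carbachol for 30 min, then lysed in IP-One detection reagents. Higher IP1 lowers the TR-FRET signal.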
IMPase Li inh: qHTS Assay for Identifying the Cell-Membrane Permeable IMPase Inhibitors: Potentiation with Lithium. CHO-M1 cells, IP1 TR-FRET (IP-One), carbachol + lithium. Potency, µM (series often up to 59.4 µM), inactives show at the top dose activity, negative = IMPase inhibition, usual class: inhibitors. 210,000 compounds, 0.35% hits;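 further: IP1 builds up when IMPase is blocked and the TR-FRET signal falls; potency means the concentration at half of the fitted maximal effect; plate controls were basal vehicle for no effect and high inhibitor control for full effect; nearly all actives have a fitted effect of over 50% in size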
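CHO cells stably expressing M1 receptor (2000/well) were cultured 16–30 h, then exposed to compounds with a small lithium addition for 30 min at 37C. IP1 was measured by TR-FRET competition; AC50 from Hill fits.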
NPSR antag: qHTS Assay for Antagonists of the Neuropeptide S Receptor: cAMP Signal Transduction | Q6W5P4 | 220,000 compounds, 1% hits | Potency, µM (titrated, usually from 38.3 µM), for inactives: at the top dose activity change, negative = inhibition, hits mostly inhibitors | CHO-NPSR cells, cAMP TR-FRET, antagonist mode; further: potency means the concentration at half of the fitted maximal effect; nearly all actives have a fitted effect of over 50% in size
ALOX12 inhib: qHTS Assay for Inhibitors of 12-hLO (12-human lipoxygenase). Potency, µM (top dose mostly 57.1 µM), for the others: top-dose activity change, negative = inhibition, usual class: inhibitors. Polyunsaturated fatty acid lipoxygenase ALOX12 (Homo sapiens), P18054. AID 1452, 2008. 150,000 compounds, 0.12% hits. purified 12-hLO, xylenol orange hydroperoxide absorbance; further: potency means the concentration at half of the fitted maximal effect; nearly all actives have a fitted effect of over 55% in size
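Hydroperoxide output read as Fe(III)-xylenol orange absorbance, 573-to-405 nm ratio, after 30 min reaction with 40 uM arachidonic acid. Enzyme: 150 nM purified human 12hLO, 15 min compound preincubation; 25 mM Hepes pH 7.0, room temperature.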
HPGD block: qHTS Assay for Inhibitors of HPGD (15-Hydroxyprostaglandin Dehydrogenase). purified HPGD, NADH fluorescence kinetic, PGE2 substrate. Potency, µM, for inactives: at the top dose activity change, negative = inhibition, actives largely listed as inhibitors. 150,000 compounds, 4.3% hits. AID 894, 2007; active means well fitted inhibition curve with a large enough effect, not every such curve was filed as active; inconclusive means small, poorly fitted or top-dose-only effect, or another doubt; inactive means no such curve, though single readings can be large or run the other way; further: potency means the concentration at half of the fitted maximal effect
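NADH formation kinetics: reaction with 30 uM PGE2 and 1 mM NAD+ (final), 20 nM enzyme, Tris-HCl pH 8 with Tween 20, after 15 min compound preincubation at room temperature. Fluorescence change, last versus first of five reads.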
ALDH1A1 block: qHTS Assay for Inhibitors of Aldehyde Dehydrogenase 1 (ALDH1A1); Aldehyde dehydrogenase 1A1 (Homo sapiens), P00352; Purified ALDH1A1, NADH fluorescence, propionaldehyde substrate; Potency, µM (doses to about 75.3 µM), inactives show top-dose activity, negative = inhibition, actives largely listed as inhibitors; 220,000 compounds, 7.3% hits; AID 1030, 2008; active means well fitted inhibition curve with a large enough effect, not every such curve was filed as active; inconclusive means small, poorly fitted or top-dose-only effect, or another doubt; inactive means no such curve, though single readings can be large or run the other way;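 further: potency means the concentration at half of the fitted maximal effect; plate controls were no enzyme wells and a reference inhibitor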
Target sequence (P00352 whole entry, looked up): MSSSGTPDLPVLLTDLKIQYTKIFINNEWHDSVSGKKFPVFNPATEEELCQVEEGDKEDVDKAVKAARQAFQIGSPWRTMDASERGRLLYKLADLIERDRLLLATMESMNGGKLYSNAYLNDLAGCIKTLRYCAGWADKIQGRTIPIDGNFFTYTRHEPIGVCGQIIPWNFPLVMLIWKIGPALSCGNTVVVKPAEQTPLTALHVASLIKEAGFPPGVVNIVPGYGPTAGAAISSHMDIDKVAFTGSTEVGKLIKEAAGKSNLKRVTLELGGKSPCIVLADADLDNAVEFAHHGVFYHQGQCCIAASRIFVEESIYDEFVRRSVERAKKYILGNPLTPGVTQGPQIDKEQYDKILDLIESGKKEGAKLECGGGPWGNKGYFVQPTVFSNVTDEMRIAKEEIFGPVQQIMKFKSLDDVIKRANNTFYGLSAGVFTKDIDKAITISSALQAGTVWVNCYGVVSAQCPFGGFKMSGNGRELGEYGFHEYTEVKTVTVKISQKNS
An asterisk follows results filed as active; ? = inconclusive; . = not tested or not shown; [ ] = another dose, or the depositor's remark. Unless noted, the call rests on the fitted dose curve; in most records, active means well fitted curve in the direction sought with a large enough effect; inconclusive means small, poorly fitted or top-dose-only effect, or another doubt; inactive means no such curve, though single readings can be large; an effect the other way counts as inactive or inconclusive. Unless noted, on the % scale 0 is the no-effect control and ±100 the full control effect.

SMILES	IMPase inh	IMPase Li inh	NPSR antag	ALOX12 inhib	HPGD block	ALDH1A1 block
c1ccc(-n2nnc3cnccc32)cc1	-5.8	2.9%[38.3 µM]	13.8%[46.1 µM]	-4.7%	-28.4%	1.26µM*
CCOC(=O)C1=C(C)N(c2ccccc2)C(=O)/C1=C\c1ccco1	.	8.8%	-33.6%	3.4%	-18.5%	11.2µM*
O=C1CN(C(=O)COC(=O)CCNS(=O)(=O)c2ccc(Cl)cc2)c2ccccc2N1	.	.	7.9%	.	.	.
Cc1[nH]c2ccccc2c1C(=O)COC(=O)C1CC(=O)N(Cc2ccco2)C1 (centres undefined)	-1.4	2.4%[38.3 µM]	-1.8%[46.1 µM]	-2.1%	-9.6%	?
COc1cccc(/C=N/NC(=O)c2cc(-c3ccc(C)cc3)n[nH]2)c1O	.	.	.	-3.2%	39.8µM*	-0.7%
O=C(NCC1CCCO1)c1ccccc1 (centres undefined)	-8.3	-13.5%[38.3 µM]	0.6%[46.1 µM]	2.1%	20µM*	3.5%
Cc1ccc(OCC(=O)Nc2ccc(N3CCOCC3)cc2)c([N+](=O)[O-])n1	.	6.8%	3.5%	.	.	2.8%
NC(=O)CC[C@H](NC(=O)c1ccc(F)cc1)C(=O)OCC(=O)Nc1ccc(N2CCOCC2)cc1	.	10.6%	-5.0%	0.4%	-5.8%	11.2µM*
COc1ccc(OC)c(-c2cc(C3CCN(c4ncccc4[N+](=O)[O-])CC3)[nH]n2)c1	7.3	15.6%[38.3 µM]	-23.7%[46.1 µM]	-25.9%	14.1µM*	?
CC(Oc1ccc2oc3ccccc3c2c1)C(=O)NC12CC3CC(CC(C3)C1)C2 (centres undefined)	2.2	.	-24.0%[46.1 µM]	1.4%	.	?
CCOC(=O)c1ccccc1NC(=O)CN(c1ccccc1OC)S(C)(=O)=O	12.3	15.1%[38.3 µM]	-17.3%[46.1 µM]	-2.9%	-13.2%	-2.4%
CCCn1c(CCC(=O)O)nc2cc(S(=O)(=O)N(CC)CC)ccc21	.	.	6.6%	.	.	.
CC1=C(/C=C/C(C)=C/C=C/C(C)=C/C=C/C=C(C)/C=C/C=C(C)/C=C/C(=O)[C@]2(C)CC(O)CC2(C)C)C(C)(C)CC(O)C1 (some centres undefined)	.	-2.0%	.	-2.8%	-4.8%	4.1%
O=C(NCc1ccco1)c1cccc(NS(=O)(=O)c2ccccc2F)c1	.	-0.9%	4.4%	2.8%	-15.4%	3.55µM*
N#Cc1ccccc1CSC1=NCCS1	.	4.3%	6.4%	.	.	?
COc1ccc(S(=O)(=O)N2CCOCC2)cc1C(C)C	-2.1	11.5%[38.3 µM]	-4.9%[46.1 µM]	6.5%	-10.6%	-2.0%
CCN(CC)C(=O)c1cnn(-c2ccccc2)c1NC(=O)c1ccco1	-8.0	12.7%[38.3 µM]	-12.0%[46.1 µM]	-1.8%	-17.0%	-8.7%
CCOc1ccc(NC(=O)CN2CCN(CC(=O)Nc3ccc(Cl)c(C(F)(F)F)c3)CC2)cc1	-4.1	35.2%[38.3 µM]	-5.3%[46.1 µM]	-3.8%	-16.9%	12.6µM*
CC1=C([N+](=O)[O-])C(c2ccccc2)C2=C(N1)c1ccccc1C2=O (centres undefined)	3.0	3.4%[38.3 µM]	13.9%[46.1 µM]	-4.7%	22.4µM*	?
Cc1ccccc1N=Nc1c(C)[nH]n(C(N)=S)c1=O	.	5.8%	-17.3%	-1.6%	-23.7%	20µM*
CCc1c(C)sc(NC(=O)C2CCCO2)c1C#N (centres undefined)	-6.8	-3.1%	7.9%[46.1 µM]	-8.1%	28.2µM*	15.8µM*
Cc1ccc(CN(Cc2cc3cc4c(cc3[nH]c2=O)OCCO4)Cc2nnnn2Cc2ccco2)cc1	-21.4	-8.5%[38.3 µM]	-6.1%[46.1 µM]	-4.6%	?	?
CCS(=O)(=O)Nc1ccc(NC(C)=O)cc1	-6.6	9.7%[38.3 µM]	-3.5%[46.1 µM]	3.5%	25.1µM*	8.4%
CCOC(=O)N1CCN(C(=O)CSc2ccc3nnc(CCNC(=O)c4ccc(OC)cc4)n3n2)CC1	.	-2.3%	12.5%	.	.	7.94µM*
COc1cc(/C=C2/C(=N)N3OC(C)=CC3=NC2=O)ccc1OCCOc1ccc(C)cc1	1.6	-12.6%[38.3 µM]	-2.7%[46.1 µM]	-7.4%	-10.8%	-0.9%
